RXFP1 ag: qHTS Assay for Agonists of the Relaxin Receptor RXFP1 | 0.3% of 370,000 active | AID 2676, 2010 | HEK293T-RXFP1 cAMP TR-FRET, 30 min; response scale: percent of porcine relaxin response, buffer zero | Potency, µM (top dose mostly 57.5 µM), for the others: top-dose activation, usual class: activators | Relaxin receptor 1 (Homo sapiens), Q9HBX9; active means well fitted activation curve with a large enough effect; inconclusive means small, poorly fitted or top-dose-only effect; further: potency means the concentration at half of the fitted maximal effect; on the % scale 0 is the no-effect control and ±100 the full control effect; nearly all actives have a fitted effect of over 60% in size
Target sequence (Q9HBX9 whole entry, looked up): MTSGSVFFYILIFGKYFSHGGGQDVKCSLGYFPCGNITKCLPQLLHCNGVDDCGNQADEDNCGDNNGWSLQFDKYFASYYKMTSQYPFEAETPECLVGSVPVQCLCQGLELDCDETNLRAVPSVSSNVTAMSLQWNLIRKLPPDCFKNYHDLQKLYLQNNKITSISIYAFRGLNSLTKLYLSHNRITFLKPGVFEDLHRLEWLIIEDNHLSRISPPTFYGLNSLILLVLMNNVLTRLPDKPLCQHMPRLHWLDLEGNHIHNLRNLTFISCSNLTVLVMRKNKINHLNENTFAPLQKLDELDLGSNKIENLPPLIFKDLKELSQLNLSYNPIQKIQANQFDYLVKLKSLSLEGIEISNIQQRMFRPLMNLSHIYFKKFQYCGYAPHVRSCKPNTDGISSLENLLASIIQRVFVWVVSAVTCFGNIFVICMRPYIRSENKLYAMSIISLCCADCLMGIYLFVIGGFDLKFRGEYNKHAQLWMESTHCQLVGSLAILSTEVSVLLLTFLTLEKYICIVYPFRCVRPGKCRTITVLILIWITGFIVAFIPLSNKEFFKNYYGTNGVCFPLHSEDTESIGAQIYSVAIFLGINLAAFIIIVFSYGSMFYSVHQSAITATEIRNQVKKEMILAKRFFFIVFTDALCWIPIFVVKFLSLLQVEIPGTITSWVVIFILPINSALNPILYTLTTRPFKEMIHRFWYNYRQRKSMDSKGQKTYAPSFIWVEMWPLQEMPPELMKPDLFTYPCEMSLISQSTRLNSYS
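cAMP rise read by TR-FRET after 30 min, 37C compound exposure (up to 58 uM) in RXFP1-transfected HEK293 cells with Ro 20174 present. EC50 from Hill-equation fits, with 29 nM porcine relaxin as 100% and buffer as basal.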
pAkt inh: HTS Assay for Inhibitors of Akt Phophorylation: Primary Screen; Neuro2A IGF-stimulated pAkt S473 HTRF, 20 min; stronger effect = lower value; activity change, % for hits at 50 µM; 0.32% of 360,000 active; AID 651550, 2012; in the data active means activity change below about -80%; inconclusive means mostly about -51% to -80%; further: on the % scale 0 is the no-effect control and ±100 the full control effect
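Single-point screen (50 µM final compound) in Neuro2A cells stimulated 20 min with 6 nM IGF at 37 deg C. After lysis, Ser473-phosphorylated Akt read by HTRF (ex 330 nm, em 615/665 nm) as the 665/615 ratio.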
RXFP1 antag: qHTS Assay for Antagonists of the Relaxin Receptor RXFP1; Relaxin receptor 1 (Homo sapiens), Q9HBX9; HEK293-RXFP1, relaxin-stimulated cAMP HTRF, 30 min; stronger effect = lower value; activity change, negative = inhibition, % at 57.5 µM; 0.59% of 350,000 active; AID 1259400, 2018;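 active means activity change of -60% or lower, but not beyond a set lower limit; inconclusive means change between -60% and -40%, or beyond the set limit; inactive means change above -40%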; further: on the % scale 0 is the no-effect control and ±100 the full control effect
gsp antagonist: qHTS for Antagonists of gsp, the Etiologic Mutation Responsible for Fibrous Dysplasia/McCune-Albright Syndrome: qHTS | gsp-mutant cells, cAMP HTRF, 30 min | Potency, µM (titrated, usually from 76.9 µM), for inactives: at the top dose activity change, negative = inhibition, actives largely listed as inhibitors | 0.4% of 340,000 active; calls by dose curve; cell line not stated here;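 further: intracellular cAMP measured with PDE inhibitor Ro 20-1724 present during compound exposure; potency means the concentration at half of the fitted maximal effect; on the % scale 0 is the no-effect control and ±100 the full control effect; nearly all actives have a fitted effect of over 65% in size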
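HTRF cAMP measurement after 30 min RT detection following 30 min, 37C compound treatment alongside […] (added as 300 uM solution) in G418-selected cells seeded at 2000/well and grown 16–24 h.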
gsp ag: qHTS for Agonist of gsp, the Etiologic Mutation Responsible for Fibrous Dysplasia/McCune-Albright Syndrome: qHTS | Potency, µM (doses to about 76.9 µM), for the others: top-dose activation (cAMP increase), hits mostly activators | 0.13% of 340,000 active | gsp mutant cells, cAMP HTRF, 30 min; active means well fitted activation curve with a large enough effect; inconclusive means small, poorly fitted or top-dose-only effect, or another doubt; inactive means no such curve, though single readings can be large or run the other way; cell line not stated here;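 further: phosphodiesterase inhibitor Ro 20-1724 added with compounds to block cAMP breakdown; potency means the concentration at half of the fitted maximal effect; nearly all actives have a fitted effect of over 60% in size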
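Cells stably selected in G418 were plated at 2000/well, grown 16-24 hr, then given compounds in DMSO with the PDE inhibitor […] (300 uM solution added) for 30 min at 37C; cAMP was read by HTRF.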
* = called active by the depositor; i = inactive; u = inconclusive; x = not tested or not shown; ! = not confirmed by another sample; [ ] = dose if it differs, or a comment. Only some compounds are listed: those with a hit (about 1.2% of all), similar ones and a draw of the others.

SMILES	RXFP1 ag	pAkt inh	RXFP1 antag	gsp antagonist	gsp ag
CCOc1cccc(/C(O)=C2/C(=O)C(=O)N(Cc3cccnc3)C2c2ccco2)c1 (stereo unspecified)	10%	-116%*	-4	10%	29%
COc1cc(C(C)=O)ccc1OCCCN1CCC(c2noc3cc(F)ccc23)CC1	x	x	-10	x	x
CN1C(=O)S/C(=C/c2ccccc2OCc2ccc(C(=O)O)cc2)C1=O	1%	i	4	32µM*	-2%[15.4 µM]
Cc1cc(S(=O)(=O)N2CCN(c3ccccn3)CC2)ccc1F	0%	i	-1	-11%	u
OCCN(CCO)c1ccc(C(c2ccccc2Cl)c2ccc(N(CCO)CCO)cc2Cl)c(Cl)c1	1%	i	-60*	u	-24%
COc1ccc(S(=O)(=O)n2nc(-c3ccco3)nc2NCc2ccc(C(C)C)cc2)cc1	-2%	x	-4	x	x
CCn1c(=O)c2sccc2n2c(CCCC(=O)N3CCN(c4cc(C)ccc4C)CC3)nnc12	2%	x	-9	x	x
CCCCCCC1NC(C(=O)O)CS1 (stereo unspecified)	0%	-113%*	2	-1%	-15%
COc1ccc(N(CC(=O)Nc2ccc(F)c(F)c2)S(=O)(=O)c2c(C)n[nH]c2C)cc1	-2%	i	-86*	u	6%
COc1ccc(/C=N\NC(=O)c2ccccc2OC)cc1COc1c(F)c(F)c(F)c(F)c1F	-2%	i	-19	40µM*	-6%[15.4 µM]
COc1ccc(C(=O)Nc2nc3ccccc3s2)cc1	2%	i	-66*	u	7%
COc1cc(NC(=O)C(NC(=O)C2CCC(C)CC2)C(C)C)cc(OC)c1OC (stereo unspecified)	3%	x	-14	x	x
Cc1nn(-c2ccccc2)c2c1N(CC(=O)NCc1ccc(N(C)C)cc1)C(=O)CS2	-3%	x	x	x	x
Cc1ccc(NCc2nc3ccccc3n2CCOc2ccccc2)cc1	5%	i	-62*!	-9%	-2%
CCn1c(SCc2ccc(F)cc2)nnc1C1CCN(S(=O)(=O)c2ccc(OC)cc2)CC1	0%	i	4	-28%	4%
Cc1ccc2nc(-c3cc(NC(=O)COc4ccc(C)c(C)c4)ccc3Cl)oc2c1	0%	x	-11	x	x
c1cc2[nH]snc2c2nc(C3CC3)nc12	5%	i	-15	5%	25µM*
CC(CCc1ccccc1)NC(=O)C1CCN(c2nnc(-n3cccc3)s2)CC1 (stereo unspecified)	-1%	i	x	-2%	13µM*
CC(=O)OC[C@H]1O[C@@H](OC(C)=O)[C@H](OC(C)=O)[C@@H]1OC(C)=O	x	x	13	x	x
CC1CN(Cc2c(O)ccc3c(=O)c(-c4ccccc4)coc23)CC(C)O1 (stereo unspecified)	-1%	i	-3	-10%	8%[15.4 µM]
N#Cc1c(SCC(N)=O)nc(-c2ccccc2)c2c1CCCC2	0%	-111%*	-1	-17%	-8%
COC(=O)C[C@@H]1C[C@H]2c3cc(NC(=O)C4CCC4)ccc3O[C@H]2[C@@H](CO)O1	x	i	5	x	u
CCn1c(=N)c(C(=O)NC)cc2c(=O)n3cccc(C)c3nc21	26%	i	5	7%	12%
CCOC(=O)CC(NC(=O)c1cc2cc(Cl)ccc2oc1=O)c1ccc(C)cc1 (stereo unspecified)	2%	x	x	x	x
CC(C)(C)NCC(O)COc1ccc(NC(=O)NC2CCCCC2)cc1 (stereo unspecified)	x	x	5	x	x
O=C(Nc1ccc(OC(=O)c2ccco2)cc1)c1ccco1	0%	i	-1	-9%	-22%
Cc1nc(-c2ccc(F)cc2)c(CC(=O)N(C)CC(=O)Nc2ccc(Cl)c(C(F)(F)F)c2)s1	x	i	-10	32µM*	20%
CCCNS(=O)(=O)c1ccc(OCC(=O)NCc2ccc3c(c2)OCO3)cc1	2%	-102%*	6	-16%	-27%
Cc1cccc(N2CCN(C(=O)CCS(=O)(=O)c3ccc4c(c3)NC(=O)CO4)CC2)c1C	-1%	i	3	32µM*	-21%

Screens as filed in PubChem BioAssay.
